In all, about 94,000 compounds went through this assay and about 2,100 (2.2%) were called active. Shown is part of a subset that was picked to be rich in actives. Unmarked numbers belong to inactive results. Rule as the data show it: active = activity change below about -80%; inconclusive = no clear call, values can overlap the other calls; inactive = above that.

The nature of this test: P. falciparum Dd2 growth inhibitors, primary screen, SYBR Green fluorescence, single dose replicates (AID 1159554). Particulars: 72 h, at 10 µM, active compounds read low.
For the molecule `CO[C@H]1CN(C)C(=O)c2cc(NC(=O)c3ccc4c(c3)OCO4)ccc2OC[C@@H](C)N(CCC(F)(F)F)C[C@H]1C`, the activity change is -12.7%. The value for `C[C@H]1CN([C@@H](C)CO)C(=O)c2ccccc2-c2ccccc2CO[C@H]1CN(C)Cc1ccc(-c2ccccc2)cc1` was -88.6% (active); that for `C[C@H](CO)N1C[C@H](C)[C@@H](CN(C)C(=O)Cc2ccccn2)Oc2cc(-c3cccc(C(=O)N(C)C)c3)ccc2S1(=O)=O` was -3.07%; that for `COc1cccc(NC(=O)C[C@@H]2CC[C@@H]3[C@H](COc4ccc(NC(=O)C5CCOCC5)cc4C(=O)N3C)O2)c1` was 11.1%. The value for `COc1ccc(-c2ccccc2[C@H]2[C@@H](CO)N(C(=O)C3CCC3)[C@H]2C#N)cc1` was 17.9%. Take `CC(C)(C)[S@@](=O)N1Cc2cc(C(=O)O)nc(-c3cccc(-c4cccc(F)c4)c3)c2[C@H]1CCO`: the activity change was 41.4%.

As to `CCCNC(=O)N1CCC2(CC1)CN(Cc1ccccc1)[C@H](CO)c1[nH]c3cc(OC)ccc3c12`, the activity change is -59.4%. For the molecule `CCCNC(=O)N(C)C[C@H]1Oc2ncc(-c3ccc(F)cc3)cc2C(=O)N([C@H](C)CO)C[C@H]1C`, the activity change was 0.175%. Consider `C[C@@H]1CN([C@@H](C)CO)C(=O)c2cccc(NC(=O)c3cnccn3)c2O[C@H]1CN(C)Cc1ccc(-c2ccccc2)cc1`, for which the activity change is -64.1%. Turning to `CCCNC(=O)N1[C@H](CO)[C@H](c2ccccc2)[C@H]1CNC(=O)C1CCCCC1`, the activity change is 6.57%. Take `CCCNC(=O)N(C)C[C@H]1Oc2cc(-c3ccncc3)ccc2S(=O)(=O)N([C@H](C)CO)C[C@H]1C`: the activity change was 70.9%. The value for `Cc1ccccc1S(=O)(=O)N1CC(=O)N2[C@H](CO)[C@H](c3ccc(C#CC4CC4)cc3)[C@@H]2C1` was -84.8% (active). For `O=C(C[C@@H]1CC[C@@H]2[C@H](COC[C@@H](O)CN2Cc2cc(F)cc(F)c2)O1)NCc1cccc(F)c1`, the activity change is -16.3%. In the case of `C[C@@H]1CN([C@@H](C)CO)C(=O)c2cc(NC(=O)Cc3ccccc3)ccc2O[C@@H](C)CCCCO[C@@H]1CN(C)C(=O)Nc1ccccc1` it was -51.5%; in that of `COc1ccc2c3c([nH]c2c1)[C@@H](CO)N(Cc1ccc2c(c1)OCO2)CC31CN(C(=O)Nc2c(C)noc2C)C1`, -13.6%; in that of `CC(C)NC(=O)N[C@H]1C=C[C@H](CC(=O)NCCN2CCCC2)O[C@@H]1CO`, 9.57%.

The record behind these values is PubChem BioAssay AID1159554 (Broad Institute, 2015).
